Assay outcomes from PubChem.
In the library only some 2% were active in any assay of this set; here they are far more common.
Insulin prom inh = TRM-6 insulin promoter activity inhibition | TRM-6 cells (human fetal islet line), insulin promoter-eGFP reporter, imaging; reporter expression induced with tamoxifen | inhibition, % at 2 µM | 0.9% of 130,000 active | AID 1273;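 active = inhibition above the mean plus 3 SD, with well images judged a real hit on visual review, cut at about 60% in these data, passing the limit was not always enough; inconclusive = inhibition over the cutoff but images rejected on review; inactive = inhibition not above the cutoff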
Autophagy mod = alters autophagy in cells. MEF GFP-LC3 puncta imaging; test concentration mostly 10 µM. calls only at 10 µM (by protocol). 0.98% of 190,000 active. AID 463193;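 active = percentage of spot-positive cells more than 3 SD above its plate mean, without a fluorescence outlier flag or 80% toxicity; inconclusive = no clear call, values can overlap the other calls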;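 also: spot-positive cell cutoff set from DMSO-treated cells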
eIF4E-4G inh = eIF4E/eIF4G interaction inhibition in translation initiation; P63073+Q04637; TR-FRET eIF4E-eIF4GI(517-606) binding, 2 h; 0.37% of 220,000 active; AID 782; inhibition, % at 21.7 µM;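 active = inhibition above about 30%, limit read from the data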;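 also: 0% = full FRET control wells and 100% = background wells lacking eIF4GI fragment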
Target sequence (P63073 whole entry, looked up, the tested form may be a part): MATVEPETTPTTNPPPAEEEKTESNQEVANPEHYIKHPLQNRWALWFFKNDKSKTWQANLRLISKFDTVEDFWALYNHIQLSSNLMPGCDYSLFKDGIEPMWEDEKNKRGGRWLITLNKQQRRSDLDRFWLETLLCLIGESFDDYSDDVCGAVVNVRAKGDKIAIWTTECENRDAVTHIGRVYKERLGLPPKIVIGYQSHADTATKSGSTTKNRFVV
Target sequence (Q04637 whole entry, looked up, the tested form may be a part): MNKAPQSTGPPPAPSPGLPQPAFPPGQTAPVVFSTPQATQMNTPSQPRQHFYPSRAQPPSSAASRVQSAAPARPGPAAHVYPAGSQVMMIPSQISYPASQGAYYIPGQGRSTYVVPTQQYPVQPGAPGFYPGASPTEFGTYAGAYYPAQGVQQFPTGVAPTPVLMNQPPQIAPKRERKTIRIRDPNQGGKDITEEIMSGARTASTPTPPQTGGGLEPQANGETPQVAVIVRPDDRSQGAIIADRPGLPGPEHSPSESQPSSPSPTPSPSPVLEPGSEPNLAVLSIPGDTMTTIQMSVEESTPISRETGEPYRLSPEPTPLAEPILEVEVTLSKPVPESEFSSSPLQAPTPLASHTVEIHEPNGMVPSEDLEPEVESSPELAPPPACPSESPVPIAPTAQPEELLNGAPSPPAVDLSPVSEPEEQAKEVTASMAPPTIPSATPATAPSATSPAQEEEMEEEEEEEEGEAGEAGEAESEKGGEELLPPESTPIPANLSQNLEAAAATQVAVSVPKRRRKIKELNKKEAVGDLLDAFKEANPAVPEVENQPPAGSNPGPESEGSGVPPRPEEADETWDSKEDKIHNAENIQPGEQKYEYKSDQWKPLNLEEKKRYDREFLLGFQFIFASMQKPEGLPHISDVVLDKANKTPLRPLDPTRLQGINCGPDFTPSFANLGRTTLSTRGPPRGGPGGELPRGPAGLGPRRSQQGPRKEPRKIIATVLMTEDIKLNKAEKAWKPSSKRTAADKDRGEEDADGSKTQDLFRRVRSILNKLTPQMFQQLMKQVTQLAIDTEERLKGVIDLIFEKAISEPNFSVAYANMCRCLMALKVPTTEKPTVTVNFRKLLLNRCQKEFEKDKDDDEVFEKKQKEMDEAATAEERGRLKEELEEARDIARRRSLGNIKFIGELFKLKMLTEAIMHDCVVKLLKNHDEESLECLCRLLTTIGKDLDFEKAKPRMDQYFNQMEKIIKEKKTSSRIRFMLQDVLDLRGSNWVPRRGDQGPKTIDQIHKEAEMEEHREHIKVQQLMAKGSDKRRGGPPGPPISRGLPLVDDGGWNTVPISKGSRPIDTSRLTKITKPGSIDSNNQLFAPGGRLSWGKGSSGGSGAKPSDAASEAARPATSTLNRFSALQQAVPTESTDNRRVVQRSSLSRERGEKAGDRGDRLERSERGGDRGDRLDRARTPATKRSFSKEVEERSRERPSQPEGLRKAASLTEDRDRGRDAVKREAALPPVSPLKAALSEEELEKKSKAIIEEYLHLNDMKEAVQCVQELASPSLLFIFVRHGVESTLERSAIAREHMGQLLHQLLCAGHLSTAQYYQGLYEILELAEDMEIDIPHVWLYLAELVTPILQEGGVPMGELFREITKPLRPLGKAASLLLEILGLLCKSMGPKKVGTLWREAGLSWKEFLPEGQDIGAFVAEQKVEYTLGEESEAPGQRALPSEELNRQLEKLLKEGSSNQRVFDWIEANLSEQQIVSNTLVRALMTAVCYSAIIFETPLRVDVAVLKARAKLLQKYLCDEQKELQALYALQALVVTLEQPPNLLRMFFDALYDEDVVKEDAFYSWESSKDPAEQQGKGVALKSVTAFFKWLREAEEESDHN
Ins promoter up = MIN6 insulin promoter up-regulation; MIN6 insulin promoter-GFP reporter, high-content imaging; stronger effect = higher value; z-score at 5 µM; 0.3% of 190,000 active; AID 1625;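 active = z-score above 3 at 5 µM with at least 500 cells counted in the well; inconclusive = wells under 500 cells, flagged as cytotoxic or low count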
PERK inhibitor = human PERK inhibition, primary cell-based screen. 0.17% of 220,000 active. inhibition, % at 5.6 µM. CHO PERK-DD fusion, SEAP luminescence translation reporter. Q9NZJ5. AID 1416;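 active = inhibition above the mean inhibition of all tested compounds plus 3 SD, set separately per screening campaign, cut at about 2.9% in these data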;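 also: PERK kinase domain activated by AP20187 dimerizer at 100 nM; 0% = DMSO with dimerizer and 100% = rapamycin at 8.4 µM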
* = called active by the depositor.

CC(CNS(=O)(=O)c1ccccc1)(c1ccccc1)N1CCOCC1 (centres undefined) was read as Autophagy mod inactive, eIF4E-4G inh -5, Ins promoter up 0.58 and PERK inhibitor 0.
COc1ccc(Cl)cc1C(=O)Nc1cccc(-c2ccc3nncn3n2)c1 was read as Insulin prom inh -17, Autophagy mod inactive, eIF4E-4G inh 29, Ins promoter up -0.67 and PERK inhibitor 0.
For O=CN1CCN(C(C(=O)NC2CCCC2)c2ccc(Cl)cc2)CC1 (centres undefined) the results were Insulin prom inh 9, Autophagy mod inactive, eIF4E-4G inh -6, Ins promoter up 0.41 and PERK inhibitor 0.
Screening O=C(OCCN1C(=O)c2cccc3c(N4CCOCC4)ccc(c23)C1=O)c1cccc(Cl)c1 returned Autophagy mod active, eIF4E-4G inh 26, Ins promoter up 1.5 and PERK inhibitor 0.
`CCCCOc1ccc2ccccc2c1C=O` gave Insulin prom inh 0, Autophagy mod active, eIF4E-4G inh -14, Ins promoter up 1.1 and PERK inhibitor 0.
`CCc1ccc(N2C(=O)CN(Cc3cccs3)C2=S)cc1` gave Autophagy mod inactive, eIF4E-4G inh -4, Ins promoter up -0.19 and PERK inhibitor 0.
`CCN1CC(=O)Nc2cc(S(=O)(=O)N3CCOCC3)ccc21` gave Insulin prom inh 31, Autophagy mod inactive, eIF4E-4G inh 3, Ins promoter up -0.19 and PERK inhibitor 3.7*.
`Cc1ccc2nc(NC(=O)CN(C)S(=O)(=O)c3ccc(Br)s3)sc2c1` gave Insulin prom inh 66*, Autophagy mod inactive, eIF4E-4G inh -12 and PERK inhibitor 0.
CC(=O)Nc1nnc(SCc2ccc(F)cc2)s1 was read as Insulin prom inh 26, Autophagy mod inactive, eIF4E-4G inh -11, Ins promoter up -0.7 and PERK inhibitor 1.
Cc1ccc(C2CC(=O)C(C=NCCN3CCN(C(=S)Nc4ccccc4)CC3)=C(O)C2)cc1 (centres undefined) was read as Insulin prom inh -36, Autophagy mod inactive, eIF4E-4G inh 97*, Ins promoter up -0.93 and PERK inhibitor 1.
Screening CCOC(=O)CCSc1nc(C)cc(C(F)(F)F)c1C#N returned Insulin prom inh -356, Autophagy mod active, eIF4E-4G inh 8, Ins promoter up 2.3 and PERK inhibitor 1.
`COc1cccc(/C=N/Nc2nccnc2Cl)c1O` gave Insulin prom inh 0, Autophagy mod active, eIF4E-4G inh 3, Ins promoter up -3.5 and PERK inhibitor 1.
For C#CCN1C(=O)C(O)(CC(=O)c2ccc(OC)c(OC)c2)c2ccccc21 (centres undefined) the results were Insulin prom inh -5, Autophagy mod inactive, eIF4E-4G inh 97*, Ins promoter up 0.91 and PERK inhibitor 0.
Screening COc1ccc(C2(O)CCN(Cc3nnnn3Cc3ccc(C)cc3)CC2)cc1 returned Insulin prom inh -38, Autophagy mod active, eIF4E-4G inh 5, Ins promoter up -0.19 and PERK inhibitor -1.
COc1ccc(NC(=O)Nc2nnc(-c3cccs3)s2)cc1 was read as eIF4E-4G inh -2, Ins promoter up -0.36 and PERK inhibitor 1.
For O=C(OCc1cc(=O)n2c(n1)sc1ccccc12)c1ccc(O)cc1 the results were Insulin prom inh -14, Autophagy mod inactive, eIF4E-4G inh 10, Ins promoter up -0.65 and PERK inhibitor -1.
Cc1noc(/C=C/c2ccc(-c3ccccc3Cl)o2)c1[N+](=O)[O-] was read as Autophagy mod active, eIF4E-4G inh -8 and PERK inhibitor 0.
COc1cc(/C=C2\SC(=O)N(c3ccc(Cl)cc3)C2=O)cc([N+](=O)[O-])c1O was read as Autophagy mod inactive, eIF4E-4G inh 71*, Ins promoter up -1.2 and PERK inhibitor 0.
NCCNc1ccc([N+](=O)[O-])c(NC2CC2)c1 was read as Insulin prom inh 38, Autophagy mod inactive, eIF4E-4G inh 8, Ins promoter up inconclusive and PERK inhibitor 0.
Cc1cccc(OS(=O)(=O)NC(=O)OCC2CCCN3CCCCC23)c1 (centres undefined) was read as Insulin prom inh 25, Autophagy mod inactive, eIF4E-4G inh 0 and PERK inhibitor 2.
O=C(NCCCO)c1ccc2nc(-c3ccco3)c(-c3ccco3)nc2c1 was read as Autophagy mod inactive, eIF4E-4G inh 6, Ins promoter up -0.77 and PERK inhibitor 0.
COC(=O)c1cc(NC(=O)CN(c2ccc(OC)cc2)S(=O)(=O)c2ccc(F)cc2)ccc1Cl was read as Autophagy mod inactive, eIF4E-4G inh -1, Ins promoter up -0.96 and PERK inhibitor -1.
